The values that follow come from PubChem BioAssay (NCATS).

A short description of assay [1]: Quantitative High-Throughput drug screen in 47 multiple myeloma cell lines against the NCATS MIPE library collection: U266_ATCC cell viability assay (AID 1919864). Also: nearly all actives have a fitted effect of over 35% in size. Also: potency is read from the fitted curve at half-maximal effect.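 As to viability (% of DMSO control): 0% = media-only wells without cells and 100% = DMSO-only wells.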 The method, boiled down:
(§1)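 MIPE 4.0 approved/investigational drugs; 500 cells/well; 48 h 37 °C humidified 5% CO2; CTG luminescence readout; DMSO = 100%, media = 0% viability.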

A short description of assay [2]: Quantitative High-Throughput drug screen in 47 multiple myeloma cell lines against the NCATS MIPE library collection: XG1_PLB cell viability assay (AID 1919866). Also: nearly all actives have a fitted effect of over 35% in size. Also: potency is read from the fitted curve at half-maximal effect. The method in brief:
as §1

Assay [3] can be described thus: Quantitative High-Throughput drug screen in 47 multiple myeloma cell lines against the NCATS MIPE library collection: PE2_PLB cell viability assay (AID 1919869). Also: nearly all actives have a fitted effect of over 35% in size. Also: potency is read from the fitted curve at half-maximal effect. The method in brief: as §1
Assay [4] is described as follows: Quantitative High-Throughput drug screen in 47 multiple myeloma cell lines against the NCATS MIPE library collection: PCM6_Riken cell viability assay (AID 1919870). Also: nearly all actives have a fitted effect of over 30% in size. Also: potency is read from the fitted curve at half-maximal effect. The method, boiled down:
as §1

The nature of assay [5]: Quantitative High-Throughput drug screen in 47 multiple myeloma cell lines against the NCATS MIPE library collection: RPMI8226_ATCC cell viability assay (AID 1919871). Also: nearly all actives have a fitted effect of over 30% in size. Also: potency is read from the fitted curve at half-maximal effect. The method in brief:
as §1

The nature of assay [6]: Quantitative High-Throughput drug screen in 47 multiple myeloma cell lines against the NCATS MIPE library collection: KMS11_JCRBsus cell viability assay (AID 1919873). Also: nearly all actives have a fitted effect of over 50% in size. Also: potency is read from the fitted curve at half-maximal effect. The method, boiled down: as §1
A short description of assay [7]: Quantitative High-Throughput drug screen in 47 multiple myeloma cell lines against the NCATS MIPE library collection: UTMC2_PLB cell viability assay (AID 1919868). Also: nearly all actives have a fitted effect of over 55% in size. Also: potency is read from the fitted curve at half-maximal effect.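 As to viability (% of DMSO control): 100% = DMSO-only wells and 0% = media-only wells without cells.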 The conditions noted are these: CellTiter-Glo ATP luminescence, 48 h; viability (% of DMSO control): at 45.8 µM (top of the series). The method, boiled down:
as §1
For orientation: In ATP-based viability assays light output follows the ATP content of the culture.

A short description of assay [8]: Quantitative High-Throughput drug screen in 47 multiple myeloma cell lines against the NCATS MIPE library collection: OPM2_DSMZ cell viability assay (AID 1919872). Also: nearly all actives have a fitted effect of over 30% in size. The method, boiled down:
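qHTS of the MIPE 4.0 collection: 500 myeloma cells/well, 48 h drug exposure at 37C in 5% CO2, then CellTiter-Glo for 5 min at room temperature before luminescence reading.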

A short description of assay [9]: Quantitative High-Throughput drug screen in 47 multiple myeloma cell lines against the NCATS MIPE library collection: SKMM1_PLB cell viability assay (AID 1919863). Also: nearly all actives have a fitted effect of over 35% in size. The conditions noted are these: SKMM1 myeloma viability, CellTiter-Glo ATP, 48 h; viability: stronger effect = lower value. The method in brief:
as §1

Assay [10] is described as follows: Quantitative High-Throughput drug screen in 47 multiple myeloma cell lines against the NCATS MIPE library collection: KMS28BM_JCRB cell viability assay (AID 1919874). Also: nearly all actives have a fitted effect of over 35% in size. Also: potency is read from the fitted curve at half-maximal effect. The method, boiled down:
as §1

Assay [11] can be described thus: Quantitative High-Throughput drug screen in 47 multiple myeloma cell lines against the NCATS MIPE library collection: XG6_PLB cell viability assay (AID 1919865). Also: nearly all actives have a fitted effect of over 40% in size. The method in brief:
as §1

Assay [12] can be described thus: Quantitative High-Throughput drug screen in 47 multiple myeloma cell lines against the NCATS MIPE library collection: VP6_DJ cell viability assay (AID 1919867). Also: nearly all actives have a fitted effect of over 40% in size. Also: potency is read from the fitted curve at half-maximal effect. The method in brief:
as §1

Results filed as inconclusive are left out. A number with no mark means an inactive call. Activity calls are given as the source filed them. Calls follow the shape of the dose curve; as a rule, active = well fitted cell-killing curve with a large enough effect; inconclusive = small, poorly fitted or top-dose-only effect, or effect the other way; inactive = no such curve, though single readings can be large or run the other way.

For the compound `O=c1[nH]cnc2[nH]ncc12`, the Potency entry in assay [1], in assay [2], in assay [4], in assay [5] and in [6] was “inactive” throughout. Also, the Potency in [3] was 18.7 µM (active).
Take `CC(C)(C)OC(=O)CN(Cc1ccc(Cl)cc1)Cc1ccc([N+](=O)[O-])s1`: in [4], the Potency result was “inactive”.
`CCOc1ccn(-c2ccc(F)cc2)c(=O)c1C(=O)Nc1ccc(Oc2ccnc(N)c2Cl)c(F)c1`: the Potency in assay [2] was 3.32 µM (active); in assay [7] it was 13.2 µM (active); in assay [3], 13.2 µM (active). Also, the Potency result in assay [8] was “inactive”.
Consider `O=C(C1CC1)N1CC[C@@H](Cn2c(-c3ccc(-c4ccc5occc5c4)cc3)nc3cnccc32)C1`, for which the viability in assay [9] is 107%. In addition, the Potency in assay [2] was 16.6 µM (active). Also, the Potency entry in [5] was “inactive”.
Regarding `CN(C)c1ccc(C2Nc3ccc4ccccc4c3C3=C2C(=O)CC(C)(C)C3)cc1Br` (stereo unspecified), the Potency result in [1], in assay [4], in assay [8] and in assay [10] was “inactive” throughout. For the same compound, the Potency in assay [3] is 5.26 µM (active).
`Cc1cnc(Nc2ccc(OCCN3CCCC3)cc2)nc1Nc1cccc(S(=O)(=O)NC(C)(C)C)c1`: the Potency entry in assay [11] and in assay [8] was “inactive” each time. The results for the Potency in assay [2], in assay [12] and in assay [10] were 0.469 µM (active), 0.332 µM (active) and 0.935 µM (active), respectively.
Take `O=c1[nH]c(-c2ccc(C(F)(F)F)cc2)nc2c1CSCC2`: the Potency in [1] is 18.7 µM (active). Further, the Potency entry in assay [2], in [8], in assay [6] and in assay [10] was “inactive” throughout.
As for `Clc1ccc(Nc2nnc(Cc3ccncc3)c3ccccc23)cc1`, the Potency in [12] was 23.5 µM (active); in assay [4] it was 14.8 µM (active). The Potency entry in assay [8] is “inactive”.
Turning to `NCCCC(N)(C(=O)O)C(F)F` (stereo unspecified), the viability in assay [9] was 97%. For the same compound, the Potency entry in [2], in [3], in [8] and in assay [10] was “inactive” throughout. Further, in assay [6], the Potency is 18.7 µM (active).
In the case of `NS(=O)(=O)c1cc2c(cc1Cl)NC=NS2(=O)=O`, the Potency result in assay [1], in assay [12], in [3], in assay [5], in assay [8] and in assay [10] was “inactive” each time.
As for `Cc1cc(C=c2sc3nc4ccccc4n3c2=O)c(C)n1-c1ccccc1`, the Potency entry in assay [12], in assay [3], in assay [4], in assay [6] and in [10] was “inactive” throughout.
For the compound `CCOc1cc(C(=O)Nc2ccc(Cl)c(-c3nc4ccccc4[nH]3)c2)cc(OCC)c1OCC`, the Potency entry in [7] and in assay [10] was “inactive” throughout. The Potency in [3] is 8.33 µM (active); in [5] it was 18.7 µM (active).
In the case of `CCCc1nn(C)c2c(=O)[nH]c(-c3cc(S(=O)(=O)N4CCN(C)CC4)ccc3OCC)nc12`, the Potency in assay [1] is 20.9 µM (active).
In the case of `NC(=O)c1ccc(-c2nc(-c3ccc4c(c3)OCO4)c(-c3ccccn3)[nH]2)cc1`, the Potency result in assay [1] and in assay [10] was “inactive” throughout.
With `CC(C)NCC(O)COc1ccc(COCCOC(C)C)cc1` (stereo unspecified), the Potency result in assay [1], in [11], in assay [2], in [7], in [4] and in assay [5] was “inactive” in each case.
`NC(N)=NC(=O)c1nc(Cl)c(N)nc1N`: the Potency entry in assay [1] and in assay [8] was “inactive” throughout. Also, in assay [2], the Potency is 8.33 µM (active).
With `Cc1csc(NC(=O)c2sc3nc4c(c(C(F)(F)F)c3c2N)CCC4)n1`, the Potency in [1] was 7.43 µM (active); in assay [2], 2.35 µM (active); in assay [5] it was 13.2 µM (active); in assay [10] it was 26.4 µM (active). Also, the Potency entry in [7] and in assay [3] was “inactive” throughout.

One may read the viability as a read-out of living cells in per cent, often relative to untreated cells.
